# Test results reported in PubChem BioAssay (NCI).
# Several values for one entry are separate records, joined by “and”; a condition that tells them apart may be missing. Identical values can stand only once. About 83,000 compounds went through this panel and 20% of them were active in at least one assay; those are over-represented in the sample as a whole.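 Growth was measured after 48 h exposure to one concentration of compound in 96-well plates. Values under 10 count as active.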 Activity calls are given as the source filed them.
# Experiments:
# Assay in all cases: NCI-60 one-dose screen, 48 h (100 = growth as untreated, 0 = no growth, -100 = all killed)
# Settings in all cases: 10 µM unless noted
# DU-145 prostate = test system: DU-145 prostate
# K-562 leukemia = test system: K-562 leukemia
# MALME-3M melanoma = test system: MALME-3M melanoma
# MDA-MB-231 breast = test system: MDA-MB-231 breast
# RXF 393 renal = test system: RXF 393 renal
# SF-268 CNS = test system: SF-268 CNS
# SF-295 CNS = test system: SF-295 CNS
# SF-539 CNS = test system: SF-539 CNS
# UACC-257 melanoma = test system: UACC-257 melanoma
# M14 melanoma = test system: M14 melanoma
Structure (SMILES),growth (DU-145 prostate),growth (K-562 leukemia),growth (MALME-3M melanoma),growth (MDA-MB-231 breast),growth (RXF 393 renal),growth (SF-268 CNS),growth (SF-295 CNS),growth (SF-539 CNS),growth (UACC-257 melanoma),growth (M14 melanoma)
CN(C)CCC(=O)c1ccc(Cl)cc1,112% (inactive) and 133% (inactive),110% (inactive) and 91.3% (inactive),106% (inactive) and 122% (inactive),105% (inactive) and 107% (inactive),110% (inactive) and 121% (inactive),105% (inactive) and 107% (inactive),117% (inactive) and 126% (inactive),106% (inactive),103% (inactive) and 104% (inactive),98.6% (inactive) and 109% (inactive)
CC(C)N=c1cc2n(-c3ccc(Cl)cc3)c3ccccc3nc-2cc1Nc1ccc(Cl)cc1,51.4% (inactive) and 15.5% (inactive),14.5% (inactive) and -17.3% (active),5.85% (active) and -83.1% (active) and -46% (active),-0.451% (active) and 26% (inactive) and 10.6% (inactive),8.99% (active) and -11.2% (active) and 12.3% (inactive),45.5% (inactive) and 35.7% (inactive) and 31.2% (inactive),9.83% (active) and 19.6% (inactive) and -10.5% (active),72.8% (inactive) and 73.3% (inactive) and 59.1% (inactive),28.3% (inactive) and 29.6% (inactive) and 7.9% (active),-8.29% (active) and -34.4% (active) and -56.7% (active)
COc1cc(Nc2nc3ccccc3nc2NS(=O)(=O)c2ccc(NC(=O)c3ccc(C)c(OC)c3)cc2)cc(OC)c1,63.2% (inactive) and 12.9% (inactive),63% (inactive) and 29.3% (inactive),30.7% (inactive) and -18.6% (active),77.2% (inactive) and 13.5% (inactive),75.1% (inactive) and -38.8% (active),54.8% (inactive) and 18.2% (inactive),41.7% (inactive) and -32.8% (active),62.7% (inactive) and -35.7% (active),74.7% (inactive) and -18.8% (active),64.1% (inactive) and 8.75% (active)
Fc1ccccc1Nc1n[nH]c(=S)s1,110% (inactive),107% (inactive),127% (inactive),109% (inactive),116% (inactive),91.5% (inactive),126% (inactive),105% (inactive),103% (inactive),109% (inactive)
N#CCCOc1ccccc1,117% (inactive),89.6% (inactive),95.1% (inactive),108% (inactive),114% (inactive),102% (inactive),101% (inactive),96.2% (inactive),92.6% (inactive),97.9% (inactive)
O=C(Nc1ccc(Cl)cc1)c1cc2ccccc2cc1O,29.6% (inactive) and 10% (inactive),14.1% (inactive) and 7.46% (active),29.4% (inactive) and 17% (inactive),52.7% (inactive) and 41.7% (inactive),53.6% (inactive) and -17% (active),53.6% (inactive) and 24.9% (inactive),10.2% (inactive) and 3.7% (active),22.7% (inactive) and 12.5% (inactive),20.7% (inactive),55% (inactive) and 7.47% (active)
O=C1C2=C(C(=O)c3ccccc31)C(O)(S(=O)(=O)O)C(O)(S(=O)(=O)O)C1N=CC=CC21 (stereo not given),64.2% (inactive) and 48% (inactive),13.5% (inactive) and 40% (inactive),73% (inactive) and 62.1% (inactive),58.3% (inactive) and 47.6% (inactive),76.7% (inactive) and 58.1% (inactive),52.2% (inactive) and 36.5% (inactive),6.52% (active) and 15.4% (inactive),25.4% (inactive) and 20.8% (inactive),71.4% (inactive) and 35.3% (inactive),42.9% (inactive)
Cn1c(=O)n(-c2ccc(C(C)(C)C#N)cc2)c2c3cc(-c4cnc5ccccc5c4)ccc3ncc21,15.3% (inactive) and 6.2% (active),10.2% (inactive) and 10.6% (inactive),-14.1% (active) and -14.8% (active),19.3% (inactive) and 20% (inactive),-22.6% (active) and -17.3% (active),11.2% (inactive) and 7.46% (active),-20.4% (active) and -4.51% (active),-30.1% (active) and -17.4% (active),-9.78% (active) and -14.4% (active),7.18% (active) and 0.962% (active)
CO/N=C/C=C\C(=O)N/C=C/C[C@H]1/C=C/[C@H](O)/C=C\C=C\c2cccc(O)c2C(=O)O1,55.6% (inactive) and 40% (inactive),4.46% (active) and 2.94% (active),59.8% (inactive) and 22.5% (inactive),27.3% (inactive) and 41.9% (inactive),51% (inactive) and 55.5% (inactive),45.5% (inactive) and 31.9% (inactive),-36.9% (active) and -43.7% (active),21% (inactive) and 4.04% (active),-16.7% (active) and 21.8% (inactive),-13.4% (active) and -41% (active)
O=C(CCl)c1ccc2c(c1)Nc1ccccc1S2,104% (inactive),29.5% (inactive) and 30.3% (inactive),91.5% (inactive),97.7% (inactive) and 89.5% (inactive),103% (inactive),104% (inactive) and 98.5% (inactive),94.8% (inactive) and 96.3% (inactive),91.7% (inactive) and 84.5% (inactive),102% (inactive) and 96.8% (inactive),91.6% (inactive) and 91.5% (inactive)
CCN(CC)C(=S)SSC(=S)N(CC)CC,83.4% (inactive) and 109% (inactive),54.6% (inactive) and 80.5% (inactive),61.2% (inactive) and 113% (inactive),81.6% (inactive) and 102% (inactive),105% (inactive) and 131% (inactive),88.1% (inactive) and 95.7% (inactive),78.5% (inactive) and 103% (inactive),91.5% (inactive) and 92.8% (inactive),69.7% (inactive) and 69.5% (inactive),66.8% (inactive) and 92.4% (inactive)
COc1ccc2c(=O)cc(-c3ccccc3)[nH]c2c1,15% (inactive) and 19.1% (inactive),9.54% (active) and -12.9% (active),40.7% (inactive) and 47.9% (inactive),29.9% (inactive) and 29.1% (inactive),7.41% (active),45.3% (inactive) and 43.1% (inactive),-8.08% (active) and 2.52% (active),-5.99% (active) and -23.9% (active),65.2% (inactive) and 30.5% (inactive),4.76% (active) and 0.39% (active)
Nc1cc2c(cc1N)-c1ccccc1C2,104% (inactive) and 106% (inactive),79.4% (inactive) and 87% (inactive),76.5% (inactive) and 103% (inactive),64.7% (inactive) and 97% (inactive),88.2% (inactive) and 96.4% (inactive),86.8% (inactive) and 92.6% (inactive),156% (inactive) and 98.8% (inactive),74.9% (inactive) and 92.5% (inactive),101% (inactive) and 98.1% (inactive),97.1% (inactive) and 109% (inactive)
S=C(S)N1CCCC1,105% (inactive) and 128% (inactive),39.6% (inactive) and 76.5% (inactive),96.1% (inactive) and 99.7% (inactive),92.3% (inactive) and 125% (inactive),112% (inactive) and 125% (inactive),97% (inactive) and 116% (inactive),112% (inactive) and 103% (inactive),110% (inactive) and 128% (inactive),96.5% (inactive) and 92.6% (inactive),93.8% (inactive) and 101% (inactive)
CC1=C[C@H]2c3c(c(O)c(O)c4oc5cc(O)cc(O)c5c(=O)c34)[C@H](c3cc(O)c(O)c4oc5cc(O)cc(O)c5c(=O)c34)[C@H]2C(C)(C)C1,22.6% (inactive) and -4.25% (active),2.32% (active),10.8% (inactive) and -30.5% (active),-7.38% (active) and -58.3% (active),-4.11% (active),10.3% (inactive) and -12.3% (active),-47.5% (active) and -27.1% (active),-33.5% (active) and -26.5% (active),21% (inactive) and 0.565% (active),-9.96% (active) and -19.6% (active)
